Calb FLC = C. albicans growth inhibition with fluconazole, primary screen, CaCi-2 strain, Alamar Blue fluorescence; actives 0.57% (n = 300,000); AID 1979, 2009; growth inhibition, % (concentration not given with the values); C. albicans CaCi-2 (fluconazole-resistant clinical isolate) + fluconazole, 48 h;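 active = growth inhibition above about 58% in most replicates, limit read from the data, passing the limit was not always enough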;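 also: all wells also contain fluconazole at 8 µg/ml as a sub-toxic cotreatment; 0% = median of DMSO wells and 100% = median of geldanamycin control wells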
PfM18AAP inh-1 = PfM18AAP inhibitors, malaria aminopeptidase, primary screen, biochemical, QFRET, recombinant enzyme | M18 aspartyl aminopeptidase (Plasmodium falciparum 3D7) | H-Glu-NHMec fluorogenic cleavage | inhibition, % at 7.35 µM | actives 1.2% (n = 290,000);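 active = inhibition above the campaign mean inhibition over all tested compounds plus 3 SD, cut at about 28% in these data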;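 also: 0% = plate median of test compound wells and 100% = 2 mM ZnCl2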
CTSL1 counter-1 = Fasciola hepatica cathepsin L1 inhibitors, primary screen, counter-screen for PFM18AAP inhibitor project, biochemical, QFRET, fluorogenic peptide substrate. recombinant F. hepatica cathepsin L1, Z-Leu-Arg-MCA fluorescence. inhibition, % at 5.96 µM. actives 0.49% (n = 300,000). AID 1906, 2009;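 active = inhibition above the mean of all tested compounds plus 3 SD, set per screening campaign, cut at about 17% in these data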;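 also: 0% = plate median of test compound wells and 100% = 1 µM Z-Phe-Ala-diazomethylketone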
Rin1 Abl inh = inhibitors of Rin1-Abl protein binding, primary screen, biochemical, TR-FRET. Tyrosine-protein kinase ABL1 (Homo sapiens) + Ras and Rab interactor 1 (Homo sapiens), …. inhibition, % at 7.35 µM. actives 0.4% (n = 360,000); in the data active = inhibition above about 5%, passing the limit was not always enough
PfM18AAP inh-2 = PfM18AAP inhibitors, malaria aminopeptidase, confirmation, biochemical, QFRET, recombinant enzyme, triplicate; shares compounds with PfM18AAP inh-1; AID 2170, 2009; H-Glu-NHMec fluorogenic cleavage; inhibition, % at 7.35 µM; actives 28% (n = 2,400);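 active = mean inhibition over replicate wells above the hit cutoff set for the earlier primary screen, cut at about 29% in these data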;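 also: 0% = median of test compound wells and 100% = 2 mM ZnCl2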
CTSL1 counter-2 = cathepsin L1 inhibitors, retest, confirmation, counter-screen for PFM18AAP inhibitor project, biochemical, QFRET, triplicate; shares compounds with PfM18AAP inh-1; 2,400 tested, under 10 active; purified cathepsin L1, Z-Leu-Arg-MCA fluorescence; inhibition, % at 5.96 µM;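 active = average inhibition across replicates above the hit cutoff set in the earlier primary screen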;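 also: 0% = median of test compound wells and 100% = Z-Phe-Ala-diazomethylketone 1 µM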
Target sequence (P07711 whole entry, looked up): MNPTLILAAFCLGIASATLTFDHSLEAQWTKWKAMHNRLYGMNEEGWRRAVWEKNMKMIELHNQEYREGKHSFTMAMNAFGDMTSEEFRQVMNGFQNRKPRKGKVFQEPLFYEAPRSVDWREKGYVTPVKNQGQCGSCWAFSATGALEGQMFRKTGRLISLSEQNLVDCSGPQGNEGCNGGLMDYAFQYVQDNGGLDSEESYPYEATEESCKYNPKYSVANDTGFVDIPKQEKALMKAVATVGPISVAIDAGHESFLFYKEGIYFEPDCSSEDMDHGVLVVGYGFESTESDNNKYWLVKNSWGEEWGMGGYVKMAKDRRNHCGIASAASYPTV
* marks the source's active call; other numbers are inactive results. The list is not random: actives were taken first. Their share in the collection is about 2.1%.

Results for BrC(=C\c1ccccc1)/C=N/Nc1ccc2nncn2n1 ?
Calb FLC: -4; PfM18AAP inh-1: 32*; CTSL1 counter-1: 6; Rin1 Abl inh: -2; PfM18AAP inh-2: -17; CTSL1 counter-2: -1

Results for COc1cc(OC)c(C(=O)NCCCN2CCOCC2)cc1OC ?
Calb FLC: 8; PfM18AAP inh-1: 57*; CTSL1 counter-1: -5; Rin1 Abl inh: -7; PfM18AAP inh-2: -35; CTSL1 counter-2: -3

Results for Cc1cc(SCC(=O)N/N=C/c2ccc(O)c(O)c2)nc2ccccc12 ?
Calb FLC: -12; PfM18AAP inh-1: 56*; CTSL1 counter-1: -2; Rin1 Abl inh: -2; PfM18AAP inh-2: 43*; CTSL1 counter-2: 2

What do the screens show for `COc1ccc(/C=C/C(=O)NC2CCN(Cc3ccccc3)CC2)cc1OC`?
Calb FLC: -12; PfM18AAP inh-1: -4; CTSL1 counter-1: 3; Rin1 Abl inh: -2

What do the screens show for `O=C(C1=C(O)C(=O)N(CC2CCCO2)C1c1ccccc1Cl)c1ccco1` (centres undefined)?
Calb FLC: 0; PfM18AAP inh-1: 5; CTSL1 counter-1: 1; Rin1 Abl inh: -4

How did O=C(Nc1cc2c(cc1Br)OCCO2)c1cccnc1 do in these assays?
Calb FLC: -3; PfM18AAP inh-1: -10; CTSL1 counter-1: -2; Rin1 Abl inh: 1

How did COc1ccc2nc(C)cc(SCC(=O)N/N=C/c3ccc(O)c(O)c3)c2c1 do in these assays?
Calb FLC: -1; PfM18AAP inh-1: 60*; CTSL1 counter-1: 3; Rin1 Abl inh: -4; PfM18AAP inh-2: 63*; CTSL1 counter-2: -5

Results for CN(C)/N=C/c1ccc([N+](=O)[O-])cc1[N+](=O)[O-] ?
Calb FLC: -3; PfM18AAP inh-1: 34*; CTSL1 counter-1: 6; Rin1 Abl inh: 2; PfM18AAP inh-2: -20; CTSL1 counter-2: 2

Results for CCOc1ccc(C(c2c(C)[nH][nH]c2=O)c2c(C)[nH][nH]c2=O)cc1OC ?
Calb FLC: -1; PfM18AAP inh-1: 27; CTSL1 counter-1: 7; Rin1 Abl inh: 4

Results for Cc1ccc2sc(C)[n+](CCO)c2c1 ?
Calb FLC: 1; PfM18AAP inh-1: 37*; CTSL1 counter-1: -3; Rin1 Abl inh: 3; PfM18AAP inh-2: -5; CTSL1 counter-2: 2

Results for COC1=CC(C)C2CC3OC(=O)CC4C(C)=C(OC)C(=O)C(C2(C)C1=O)C34C (centres undefined) ?
Rin1 Abl inh: -2

How did COC(=O)c1ccccc1OCCN1CCCCCC1 do in these assays?
Calb FLC: -24; PfM18AAP inh-1: -5; CTSL1 counter-1: 1; Rin1 Abl inh: 4

What do the screens show for `OC(c1ccc(F)cc1)c1nc(-c2cccs2)cs1` (centres undefined)?
Rin1 Abl inh: -1

What do the screens show for `O=C(CN1CCN(c2ccc(O)cc2)CC1)Nc1cc(S(=O)(=O)N2CCCC2)ccc1Cl`?
Calb FLC: -11; PfM18AAP inh-1: 36*; CTSL1 counter-1: 1; Rin1 Abl inh: -1; PfM18AAP inh-2: -14; CTSL1 counter-2: -3

What do the screens show for `Cc1nn(C)cc1S(=O)(=O)NCc1ccccc1Cl`?
PfM18AAP inh-1: -2; CTSL1 counter-1: -3; Rin1 Abl inh: -2

What do the screens show for `COc1cccc(C2C(C(=O)c3cccs3)=C(O)C(=O)N2c2cc(C)on2)c1` (centres undefined)?
Calb FLC: 19; PfM18AAP inh-1: 35*; CTSL1 counter-1: 0; Rin1 Abl inh: 2; PfM18AAP inh-2: -36; CTSL1 counter-2: 2

How did CC(C)c1ccc(CN2CCC2(C)C(=O)Nc2cnc3ccccc3c2)cc1 (centres undefined) do in these assays?
Rin1 Abl inh: 1

How did CC(C)[C@@H](CO)NC(=O)[C@H]1O[C@@H](n2cnc3c(N)ncnc32)[C@H](O)[C@@H]1O do in these assays?
Rin1 Abl inh: 3

How did CC(C)(C)c1ccc(O)c(N=Cc2cc(Br)ccc2O)c1 do in these assays?
Calb FLC: -20; PfM18AAP inh-1: 56*; CTSL1 counter-1: -4; Rin1 Abl inh: 1; PfM18AAP inh-2: 88*; CTSL1 counter-2: -3
